Results on 106 compounds are retold here after ChEMBL document CHEMBL1857833, “Screening and optimization of specific chemical series against human African Trypanosomiasis (HAT)”.

Usually % inhibition stands for the relative decrease from the control value, in per cent.

Each structure is given as a SMILES string. Values joined by “and” are separate entries in the source; they are usually repeats but may differ in a detail not shown here. Equal entries are not always repeated. Hit rate of the full screen: of about 4,400 compounds, about 390 (8.9%) showed an effect of 50% or more. This is one part of a sample in which strong results are shown more often than they occur.

The test deals with Trypanosoma brucei. Put plainly: DNDI: Inhibition of Human African Trypanosomiasis, SBRI 427, in vitro at 2 ug.mL-1. It is filed as functional.
For `Cc1ccccc1CN/C(=N\O)c1ccnc(Oc2cccc3cccnc23)c1`, the “% inhibition” value is listed as 43%. The same measure for `O/N=C(/c1ccnc(Oc2ccc(Cl)cc2)c1)N1CCN(c2ccccc2)CC1`: 28%; for `Cc1cccc(Oc2ncccc2/C(=N/O)NCc2cccs2)c1C`: 3%.

`CC(C)c1cccc(Oc2cc(/C(=N/O)N3CCC4CCCCC4C3)ccn2)c1` (stereo unspecified): the “% inhibition” value was found to be 9%. In the case of `CC(C)COc1ncccc1/C(=N/O)NC1CCCCC1`, the “% inhibition” value was 82%.

Take `Fc1ccc(-c2nc(CNCc3ccncc3)co2)cc1`: the “% inhibition” value was -3%.

Regarding `CC1CCCCN1CCCNCc1coc(-c2ccco2)n1` (stereo unspecified), the “% inhibition” value worked out at 23%.

`O/N=C(/c1ccc(Oc2cc(Cl)ccc2Cl)nc1)N1CCN(C2CCCC2)CC1`: the “% inhibition” value is listed as 22%.

In the case of `CC1CCc2ccccc2N1/C(=N\O)c1ccc(Oc2cccc3c2OC(C)(C)C3)nc1` (stereo unspecified), the “% inhibition” value worked out at 10%. As for `Oc1ccc(-c2nc(CNC3CCCCCC3)co2)cc1`, the “% inhibition” value came to 16%.

With `CCC(C)(C)N/C(=N\O)c1ccc(Oc2ccc3oc4ccccc4c3c2)nc1`, the “% inhibition” value is 97%. Consider `COc1cccc(Oc2ccc(/C(=N/O)NCC3CCCCC3)cn2)c1`, for which the “% inhibition” value came to 87%. `CCOc1cccc(-c2nc(Cn3cnc(-c4ccccc4)c3)co2)c1`: the “% inhibition” value is on record as 11%. As for `Cc1ccc(/C(=N/O)Nc2ccc(C(C)C)cc2)c(Oc2cccc(F)c2)n1`, the “% inhibition” value came to 16%.

Take `CC(NCc1coc(-c2ccccc2Br)n1)C1CCCCC1` (stereo unspecified): the “% inhibition” value is -30% and -35%. To `CCCc1nccn1Cc1coc(-c2cccc(F)c2)n1` belongs 5%; to `c1csc(-c2nc(CNC3CCc4ccccc43)co2)c1` (stereo unspecified), -11%. To `CCOc1ccccc1-c1nc(CNC2CCCCCCCCCCC2)co1` belongs 99%; to `CCOc1ccccc1-c1nc(CNCCCn2ccnc2)co1`, 32%. To `Cc1cc(C)n(/C(=N\O)c2ccnc(Oc3cc(Cl)ccc3Cl)c2)n1` belongs 16%; to `Cc1ccc(-c2nc(CNc3cc[nH]n3)co2)cc1`, 10%; to `Cc1cccc(Oc2ccc(/C(=N/O)NC3CC(C)CC(C)(C)C3)cn2)c1` (stereo unspecified), 47%. With `CSc1ccc(Oc2nc(C)ccc2/C(=N/O)N2CCSC2)cc1`, the “% inhibition” value is on record as 1%. Take `Cc1cc(Oc2ccc(/C(=N/O)NCc3cc(F)ccc3F)cn2)cc(C(C)C)c1`: the “% inhibition” value was -14%.

With `Cc1ccc(Oc2ncccc2/C(=N/O)NCC(C)C)c2c1CCC2`, the “% inhibition” value is 100%. To `COC(=O)C1CCN(/C(=N\O)c2cccnc2OCC2CCCCC2)CC1` belongs 6%; to `COc1cc(C)ccc1Oc1nc(C)ccc1/C(=N/O)n1nc(C)cc1C`, -5%; to `Cc1cc(N)nn1Cc1coc(-c2ccc(OC(F)(F)F)cc2)n1`, 97%. On to `FC(F)(F)c1ccc(CNCc2coc(-c3cccs3)n2)cc1`, for which the “% inhibition” value is -6%. As for `Cc1ccccc1CN/C(=N\O)c1cccnc1OCC(C)C`, the “% inhibition” value was 11%.

On to `Brc1ccc(-c2nc(CNCCc3ccccn3)co2)cc1`, for which the “% inhibition” value came out at -9%. The same measure for `COc1cc(CNCc2coc(-c3ccc(O)cc3)n2)cc(OC)c1`: 8%; for `Cc1ccc(/C(=N/O)NC2CCC2)c(Oc2ccc3oc4ccccc4c3c2)n1`: 101%; for `CC(C)COc1ncccc1/C(=N/O)NCC(C)(C)C`: 95%. The same measure for `COc1cc(-c2nc(CNC(C)c3cccc4ccccc34)co2)cc(OC)c1OC` (stereo unspecified): -4%. Turning to `CC1CC(C)CN(/C(=N\O)c2ccnc(Oc3ccc(F)c(Cl)c3)c2)C1` (stereo unspecified), the “% inhibition” value turned out to be 16%. With `Cc1ccc(/C(=N/O)N2CC(C)CC(C)C2)c(Oc2ccc3oc4ccccc4c3c2)n1` (stereo unspecified), the “% inhibition” value amounted to 11%. As for `CC(C)COc1ncccc1/C(=N/O)NCC1CCCO1` (stereo unspecified), the “% inhibition” value is given as 6%. As to `O/N=C(\NCc1c(F)cccc1F)c1ccc(Oc2ccc(Cl)cc2)nc1`, the “% inhibition” value is reported as 6%.

Regarding `Fc1ccccc1-c1nc(CNCC(F)(F)C(F)(F)F)co1`, the “% inhibition” value is recorded as 21%.

Regarding `Cc1cc(N2CCN(Cc3coc(-c4ccccc4Cl)n3)CC2)c2ccccc2n1`, the “% inhibition” value turned out to be 7%. Regarding `CCOc1ccccc1CN/C(=N\O)c1cccnc1Oc1ccc2oc3ccccc3c2c1`, the “% inhibition” value is given as 14%.

On to `O/N=C(\NC1CCC1)c1cccnc1Oc1ccc2c(c1)CCCC2`, for which the “% inhibition” value came to 100%. The same measure for `c1ccc2c(-c3nc(CNCCCN4CCCC4)co3)cccc2c1`: 93%. With `COc1ccc(Oc2nc(C)ccc2/C(=N/O)NC2CCc3ccccc32)cc1` (stereo unspecified), the “% inhibition” value was 23%.

Take `COc1ccc(CN/C(=N\O)c2cccnc2Oc2cc(Cl)ccc2Cl)cc1`: the “% inhibition” value amounted to 5%. In the case of `Cc1ccc(/C(=N/O)NCc2cccnc2)c(Oc2cccc(F)c2)n1`, the “% inhibition” value was 5%. The same measure for `Cc1ccc(-c2nc(CN3CCC(N4CCCCC4)CC3)co2)cc1`: 3%; for `N#CCCN(Cc1coc(-c2cccc(F)c2)n1)CC1CCCO1` (stereo unspecified): -9%. The same measure for `Cc1ccc(C(C)C)c(Oc2cc(/C(=N/O)N3C(C)CCC3C)ccn2)c1` (stereo unspecified): 8%. The same measure for `Cc1ccccc1-c1nc(Cn2ncc3c2CCCC3)co1`: -16%; for `CCN(CC)CCN(C)Cc1coc(-c2cccs2)n1`: 4%; for `CN(Cc1coc(-c2ccccc2Cl)n1)C1CCN(Cc2ccccc2)C1` (stereo unspecified): -15%. Turning to `CN(Cc1ccco1)/C(=N\O)c1ccc(Oc2c(F)c(F)cc(F)c2F)nc1`, the “% inhibition” value is reported as -10%. For `Cc1ccc([C@@H](C)NCc2coc(-c3ccc(O)cc3)n2)cc1`, the “% inhibition” value came out at 46%.

`N#CCCN(Cc1ccccc1)Cc1coc(-c2ccc(F)cc2)n1`: the “% inhibition” value is on record as -7%. The same measure for `CSc1ccccc1Oc1ncccc1/C(=N/O)NCCN1CCCC1`: 22%; for `CCOc1ccccc1Oc1ncccc1/C(=N/O)N1CCC=N1`: 13%. Regarding `COc1ccc(CN/C(=N\O)c2cccnc2Oc2ccccc2OC(C)C)cc1`, the “% inhibition” value is listed as -18%. In the case of `O/N=C(\NCc1ccccc1)c1ccc(Oc2ccc(-n3ccnc3)cc2)nc1`, the “% inhibition” value is reported as 16%. To `Cc1ccc(/C(=N/O)N2CC=CC2)c(Oc2cccc3ccc(C)nc23)n1` belongs 28%; to `C=CCN(Cc1coc(-c2cccc(OC)c2)n1)c1ccccc1`, 35%. To `COCCN/C(=N\O)c1cccnc1Oc1c(F)cccc1F` belongs 65%; to `Cc1ccccc1-c1nc(CNCc2ccccn2)co1`, 15%; to `Cc1ccc(C(C)C)c(Oc2cc(/C(=N/O)Nc3ccc(C(C)C)cc3)ccn2)c1`, 21%.

For the compound `CN(Cc1coc(-c2ccc(C(F)(F)F)cc2)n1)C1CCN(Cc2ccccc2)C1` (stereo unspecified), the “% inhibition” value amounted to 0%. To `Cc1ccc(/C(=N/O)N(C)c2ccccc2)c(OCc2ccccc2F)n1` belongs -4%. To `CCCCCC(C)NCc1coc(-c2ccccc2OCC)n1` (stereo unspecified) belongs 99%. As for `CCC(CC)N/C(=N\O)c1ccc(C)nc1Oc1ccc(F)cc1`, the “% inhibition” value was 24%. To `CCN(CC)CCCC(C)NCc1coc(-c2ccccc2Cl)n1` (stereo unspecified) belongs 94%; to `COC(=O)C1CCN(/C(=N\O)c2ccc(C)nc2Oc2cccc3cnccc23)CC1`, 21%; to `CC(NCc1coc(-c2ccccc2Cl)n1)c1ccccc1` (stereo unspecified), 9%.

As for `CC(C)(C)CN/C(=N\O)c1ccc(Oc2cc(Cl)ccc2Cl)nc1`, the “% inhibition” value is given as 99%.

Turning to `Brc1ccccc1-c1nc(CNC[C@@H]2CCCO2)co1`, the “% inhibition” value is listed as -9%. The same measure for `O/N=C(\NCc1ccccc1F)c1cccnc1OCc1cccc(F)c1`: 29%; for `COC(CN(C)Cc1coc(-c2ccc(Br)cc2)n1)OC`: 4%. In the case of `c1csc(-c2nc(CNC3CCCC3)co2)c1`, the “% inhibition” value stood at -11%.

In the case of `COCCN/C(=N\O)c1cccnc1OCC(C)C`, the “% inhibition” value was found to be -7%. The same measure for `Cc1ccc(/C(=N/O)NC2CCCC2)c(Oc2cccc(C(C)C)c2)n1`: 3%; for `CCCCN(CC)Cc1coc(-c2ccccc2Cl)n1`: 19%; for `Cc1cn(/C(=N\O)c2ccc(Oc3ccc(Cl)cc3)nc2)cn1`: 5%.

As to `C#CCN(C)Cc1coc(-c2ccc(C)cc2)n1`, the “% inhibition” value is reported as -1%. To `C=COCCCNCc1coc(-c2ccc(OC)cc2)n1` belongs -2%; to `CCOc1ccccc1CN/C(=N\O)c1cccnc1Oc1cc(Cl)ccc1Cl`, 100%. The same measure for `COc1ccc(CNCc2coc(-c3cccc4ccccc34)n2)c(OC)c1`: 57%. With `O/N=C(\NCc1ccccc1)c1ccc(Oc2c(F)c(F)cc(F)c2F)nc1`, the “% inhibition” value was determined as 30%. For the compound `CSc1ccc(Oc2nc(C)ccc2/C(=N/O)N(C)c2ccccc2)cc1C`, the “% inhibition” value was 5%. Take `COc1ccccc1CN/C(=N\O)c1ccc(C)nc1OCc1cccc(F)c1`: the “% inhibition” value was determined as -8%. In the case of `Cc1ccc(Oc2nc(C)ccc2/C(=N/O)NCC2CC2)cc1`, the “% inhibition” value was 74%.

Take `COc1ccc(CN/C(=N\O)c2ccnc(Oc3cccc(C(C)C)c3)c2)cc1`: the “% inhibition” value was -1%. The same measure for `COc1ccc(CN/C(=N\O)c2ccc(C)nc2Oc2cccc3c2CCCC3)cc1`: 1%; for `CC(CCc1ccccc1)NCc1coc(-c2ccc(F)cc2)n1` (stereo unspecified): 17%. On to `Cc1ccc(/C(=N/O)NC2CCC(C)CC2)c(OCc2ccccn2)n1` (stereo unspecified), for which the “% inhibition” value is recorded as 100%. The same measure for `COc1ccc(-c2nc(CNC[C@@H]3CC[C@H]4C[C@@H]3C4(C)C)co2)cc1`: 97%; for `CSc1ccc(Oc2nc(C)ccc2/C(=N/O)N2CCN(C3CCCC3)CC2)cc1C`: 13%; for `O/N=C(\NCc1c(F)cccc1F)c1cccnc1Oc1c(F)c(F)cc(F)c1F`: 2%. The same measure for `COc1ccc(-c2nc(CN3CCN(c4cccc(C(F)(F)F)c4)CC3)co2)cc1`: -13%; for `Cc1ccc(/C(=N/O)NC2CCc3ccccc32)c(Oc2ccc(F)c(Cl)c2)n1` (stereo unspecified): -22%; for `Clc1ccccc1-c1nc(CN2CCN(c3ccccn3)CC2)co1`: 4%. Regarding `CCOC(=O)C1CCCCN1Cc1coc(-c2ccccc2OCC)n1` (stereo unspecified), the “% inhibition” value is 3%. Turning to `c1ccc2c(-c3nc(CNCCN4CCOCC4)co3)cccc2c1`, the “% inhibition” value was 7%.

In the case of `CCC(NCc1coc(-c2ccc(C)cc2)n1)c1ccccc1` (stereo unspecified), the “% inhibition” value is -6% and 4%. Consider `Brc1ccc(-c2nc(CNC3CCN(Cc4ccccc4)C3)co2)cc1` (stereo unspecified), for which the “% inhibition” value is recorded as 2%. To `Cc1ccc(Oc2ncccc2/C(=N/O)NCc2ccncc2)c2c1CCC2` belongs 8%; to `CSc1ccc(Oc2cc(/C(=N/O)N3CC(C)CC(C)C3)ccn2)cc1` (stereo unspecified), 18%; to `CCN(Cc1ccccc1)Cc1coc(-c2ccc(OC)cc2)n1`, -11%.
